Measurements taken from PubChem BioAssay.
Active and inactive are the calls of the source. Unless noted, how the calls were made is not given here.

Legend:
[1] = anti-His antibody binders, primary screen, artefact control for SMM control protein annotation, biochemical, small-molecule microarray, 635 nm fluorescence (AID 1128); conditions: anti-His Alexa647 antibody binding, higher = more signal;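 further: score merges feature fluorescence with signal-to-noise for each printed compound spot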
[2] = test system: Human papillomavirus type 1a E7 protein (residues 1-88); assay: HPV1a E7 small-molecule binders, primary screen, biochemical, small-molecule microarray, residues 1-88, 635 nm (AID 1129); conditions: small-molecule microarray binding, fluorescence 635 nm; higher = more signal
[3] = biological target: Focal adhesion kinase 1 (Homo sapiens) (UniProt Q05397); assay: small-molecule microarray binders of FAK, primary screen, biochemical, 635/667 nm fluorescence, BSA, DTT (AID 1130); conditions: PTK2 binding, 635 nm fluorescence, higher = more signal;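 further: composite of spot emission at 667 nm and signal to noise over triplicate slides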
Sequence of Focal adhesion kinase 1 (Homo sapiens) (Q05397 whole entry, looked up): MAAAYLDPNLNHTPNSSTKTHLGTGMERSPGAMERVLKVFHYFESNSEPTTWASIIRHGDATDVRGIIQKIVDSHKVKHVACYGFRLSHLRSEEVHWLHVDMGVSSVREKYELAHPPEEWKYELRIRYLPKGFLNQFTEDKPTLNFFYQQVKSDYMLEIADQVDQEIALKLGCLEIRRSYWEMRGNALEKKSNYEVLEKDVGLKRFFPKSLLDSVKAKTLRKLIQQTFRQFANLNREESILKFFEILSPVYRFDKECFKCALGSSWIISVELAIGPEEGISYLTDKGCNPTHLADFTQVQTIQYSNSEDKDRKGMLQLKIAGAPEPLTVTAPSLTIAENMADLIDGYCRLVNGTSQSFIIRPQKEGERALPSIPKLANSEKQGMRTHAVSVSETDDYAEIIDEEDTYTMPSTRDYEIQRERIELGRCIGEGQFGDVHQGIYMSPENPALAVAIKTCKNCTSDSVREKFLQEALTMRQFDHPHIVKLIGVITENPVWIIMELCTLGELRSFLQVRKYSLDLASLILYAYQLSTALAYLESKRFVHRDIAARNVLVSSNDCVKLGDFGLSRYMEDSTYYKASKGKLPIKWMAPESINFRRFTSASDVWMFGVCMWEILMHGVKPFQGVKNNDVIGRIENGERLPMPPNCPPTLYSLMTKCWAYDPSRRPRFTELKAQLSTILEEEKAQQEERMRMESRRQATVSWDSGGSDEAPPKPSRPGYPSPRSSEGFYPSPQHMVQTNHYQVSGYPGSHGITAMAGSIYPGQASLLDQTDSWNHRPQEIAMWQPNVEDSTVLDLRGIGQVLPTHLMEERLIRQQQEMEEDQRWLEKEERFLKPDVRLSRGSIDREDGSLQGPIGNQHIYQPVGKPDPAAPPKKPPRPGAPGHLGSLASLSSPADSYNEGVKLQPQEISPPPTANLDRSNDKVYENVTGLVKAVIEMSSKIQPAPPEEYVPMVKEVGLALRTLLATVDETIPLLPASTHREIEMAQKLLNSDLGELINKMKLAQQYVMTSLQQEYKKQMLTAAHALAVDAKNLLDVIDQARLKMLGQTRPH

[4] = test system: Fibrinogen (Alexa647-labelled); assay: fibrinogen binders on compound microarrays, profiling panel, artefact control for SMM control-protein annotation, biochemical, small-molecule microarray, 635/667 nm fluorescence (AID 1131); conditions: fibrinogen-A647 binding fluorescence, higher = more signal;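 further: z-score merges 667 nm fluorescence with per-spot signal-to-noise over triplicate slides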
[5] = biological target: Follistatin (Homo sapiens) (UniProt P19883); assay: follistatin binders on small-molecule microarrays, primary screen, biochemical, small-molecule microarray, 635/667 nm fluorescence (AID 1132); conditions: FST binding, 635 nm fluorescence, higher = more signal
Sequence of Follistatin (Homo sapiens) (P19883 whole entry, looked up): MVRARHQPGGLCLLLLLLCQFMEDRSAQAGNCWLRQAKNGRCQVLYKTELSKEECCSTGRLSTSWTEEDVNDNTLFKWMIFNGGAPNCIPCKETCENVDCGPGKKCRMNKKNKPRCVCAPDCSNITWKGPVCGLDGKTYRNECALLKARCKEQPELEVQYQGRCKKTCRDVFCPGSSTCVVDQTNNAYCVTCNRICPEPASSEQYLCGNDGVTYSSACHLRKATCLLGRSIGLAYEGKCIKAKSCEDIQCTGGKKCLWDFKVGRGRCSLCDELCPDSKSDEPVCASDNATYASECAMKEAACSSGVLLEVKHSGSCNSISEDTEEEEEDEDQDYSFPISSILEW

[6] = biological target: Fibroblast growth factor 2 (Homo sapiens) (UniProt P09038); assay: FGF2 binders on small-molecule microarrays, primary screen, biochemical, small-molecule microarray, 635/667 nm fluorescence (AID 1133); conditions: small-molecule microarray binding, FGF2, fluorescence 635/667; higher = more signal
Sequence of Fibroblast growth factor 2 (Homo sapiens) (P09038 whole entry, looked up): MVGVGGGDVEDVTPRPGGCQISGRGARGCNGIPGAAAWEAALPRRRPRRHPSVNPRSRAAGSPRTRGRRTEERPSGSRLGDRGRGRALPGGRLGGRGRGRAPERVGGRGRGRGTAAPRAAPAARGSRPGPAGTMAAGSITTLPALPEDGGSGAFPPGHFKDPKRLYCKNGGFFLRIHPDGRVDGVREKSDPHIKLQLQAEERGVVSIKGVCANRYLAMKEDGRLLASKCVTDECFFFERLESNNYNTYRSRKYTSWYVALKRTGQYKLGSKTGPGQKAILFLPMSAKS

[7] = mitochondrial membrane potential change in A549 cells, profiling panel, cell-based, JC-1 fluorescence, basal, 24 h, 100 nL (AID 1138); conditions: higher = more signal;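 further: A549 lung adenocarcinoma cells under basal conditions with no added stimulus; test concentration not given here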
[8] = test system: Lefty1; assay: Lefty1 binders on small-molecule microarrays, primary screen, biochemical, small-molecule microarray, 635/667 nm fluorescence (AID 1139); conditions: small-molecule microarray binding, fluorescence 635/667; higher = more signal
[9] = test system: wheat germ agglutinin (Triticum aestivum), Alexa647-labelled; assay: wheat germ agglutinin binders on compound microarrays, profiling panel, artefact control for SMM control-protein annotation, biochemical, small-molecule microarray, 635/667 nm fluorescence (AID 1140); conditions: WGA-A647 binding, 635 nm fluorescence, higher = more signal;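 further: score merges 667 nm feature emission with signal to noise over triplicate slides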
[10] = biological target: Luciferin 4-monooxygenase (Photinus pyralis) (UniProt P08659); assay: firefly luciferase enzyme inhibitors, primary screen, biochemical, luminescence, purified enzyme, 2006 set (AID 1141); conditions: SteadyGlo luminescence, 30 min, higher = more signal, called active from +8 up or from −8 down;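 further: cell-free assay with purified firefly luciferase at 100 ng per well in PBS; test concentration not given here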
Sequence of Luciferin 4-monooxygenase (Photinus pyralis) (P08659 whole entry, looked up): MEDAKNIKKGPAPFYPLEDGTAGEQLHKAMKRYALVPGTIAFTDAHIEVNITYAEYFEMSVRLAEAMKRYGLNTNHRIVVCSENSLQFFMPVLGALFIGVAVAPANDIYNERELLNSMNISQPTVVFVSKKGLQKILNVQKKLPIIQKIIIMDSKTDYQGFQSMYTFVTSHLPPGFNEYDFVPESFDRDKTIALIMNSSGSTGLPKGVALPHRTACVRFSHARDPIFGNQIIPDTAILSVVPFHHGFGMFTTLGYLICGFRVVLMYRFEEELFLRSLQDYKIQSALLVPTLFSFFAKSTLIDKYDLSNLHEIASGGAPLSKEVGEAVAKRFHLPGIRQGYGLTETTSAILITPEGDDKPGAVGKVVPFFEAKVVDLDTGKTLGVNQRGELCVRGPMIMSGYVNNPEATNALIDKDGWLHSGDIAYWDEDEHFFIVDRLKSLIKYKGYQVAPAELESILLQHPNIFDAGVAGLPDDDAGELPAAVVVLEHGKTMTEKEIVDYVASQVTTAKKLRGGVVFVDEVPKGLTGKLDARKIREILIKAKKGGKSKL

[11] = test system: Wnt5a (protein binding on small-molecule microarray); assay: Wnt5a binders on small-molecule microarray, primary screen, biophysical, 635/667 nm fluorescence (AID 1142); conditions: 635 nm fluorescence, higher = more signal;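 further: fluorescence read at 667 nm with signal to noise per printed feature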
[12] = cell viability in Huh7 cells, primary screen, cytotoxicity control for HCV replication inhibitor project, CellTiter-Glo luminescence, basal, 48 h (AID 1143); conditions: Huh7 HCV replicon, higher = more signal, called active from +8 up or from −8 down;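 further: Huh7 hepatoma cells carrying a hepatitis C replication reporter with no stimulus; test concentration not given here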
[13] = P. aeruginosa biofilm formation inhibitors, primary screen, PAO1 strain, BacTiter-Glo luminescence, LB-PBS (AID 1144); conditions: 12 h, higher = more signal
[14] = CREB reporter modulators without forskolin, primary screen, cell-based, PC12, CRE-LacZ reporter, unstimulated (AID 1145); conditions: no forskolin, luminescence, 4.5 h, higher = more signal, called active from +8 up or from −8 down
[15] = CREB reporter modulators under forskolin, primary screen, cell-based, PC12, CRE-LacZ reporter, forskolin-stimulated (AID 1146); conditions: luminescence, 4.5 h, higher = more signal, called active from +8 up or from −8 down;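 further: PC12 cells with 6xCRE LacZ reporter stimulated by forskolin 10 µM; beta-galactosidase reporter signal reflecting CREB driven transcription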
[16] = biological target: Streptavidin (Streptomyces avidinii) (UniProt P22629); assay: streptavidin binders on small-molecule microarray, primary screen, artefact control for SMM compound annotation, biophysical, 635/667 nm fluorescence (AID 1147); conditions: streptavidin binding, higher = more signal;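 further: signal reflects streptavidin binding to arrayed compounds as a control protein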
Sequence of Streptavidin (Streptomyces avidinii) (P22629 whole entry, looked up): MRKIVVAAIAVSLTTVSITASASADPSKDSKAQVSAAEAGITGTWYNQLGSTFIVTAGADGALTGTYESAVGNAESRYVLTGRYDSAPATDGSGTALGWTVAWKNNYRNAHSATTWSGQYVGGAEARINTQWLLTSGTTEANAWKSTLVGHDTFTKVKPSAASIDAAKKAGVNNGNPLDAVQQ

[17] = small-molecule binders of probe aInhba, primary screen, biochemical, small-molecule microarray, 635/667 nm fluorescence (AID 1148); conditions: higher = more signal;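 further: score merges 667nm spot fluorescence with signal-to-noise for antibody binding to printed compounds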
[18] = biological target: Torsin-1A (Homo sapiens) (UniProt O14656); assay: torsin A binders from cell lysate, primary screen, small-molecule microarray, wild-type, 635/667 nm (AID 1149); conditions: COS7 hTOR1A-WT lysate, 635 nm fluorescence, higher = more signal
Sequence of Torsin-1A (Homo sapiens) (O14656 whole entry, looked up): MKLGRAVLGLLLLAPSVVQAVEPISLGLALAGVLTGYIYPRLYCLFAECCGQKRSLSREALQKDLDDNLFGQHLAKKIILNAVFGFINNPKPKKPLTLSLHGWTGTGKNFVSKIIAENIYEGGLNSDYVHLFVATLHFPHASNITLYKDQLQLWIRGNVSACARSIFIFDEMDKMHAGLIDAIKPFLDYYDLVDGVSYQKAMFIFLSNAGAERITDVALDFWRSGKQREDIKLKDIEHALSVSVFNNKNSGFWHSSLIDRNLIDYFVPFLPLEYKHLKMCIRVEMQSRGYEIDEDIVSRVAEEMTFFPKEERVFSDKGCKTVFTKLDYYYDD

[19] = biological target: Torsin-1A (Homo sapiens) (UniProt O14656); assay: small-molecule binders of mutant TOR1A in lysate, primary screen, cell lysate, small-molecule microarray, COS7 lysate, 635/667 nm fluorescence (AID 1150); conditions: COS7 hTOR1A mutant lysate, 635 nm fluorescence, higher = more signal;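 further: score pools 667 nm emission and signal to noise measuring lysate protein binding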
[20] = test system: Sonic hedgehog protein (Shh); assay: small-molecule binders of Shh protein, primary screen, biochemical, small-molecule microarray, 635/667 nm fluorescence (AID 1151); conditions: small-molecule microarray binding, 635 nm fluorescence; higher = more signal;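 further: Shh protein binding to compounds spotted on small-molecule microarray slides; score combines spot fluorescence intensity with signal-to-noise across triplicate slides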

Row | Compound | composite z-score [1] | composite z-score [2] | composite z-score [3] | composite z-score [4] | composite z-score [5] | composite z-score [6] | z-score [7] | composite z-score [8] | composite z-score [9] | z-score [10] | composite z-score [11] | z-score [12] | z-score [13] | z-score [14] | z-score [15] | composite z-score [16] | composite z-score [17] | composite z-score [18] | composite z-score [19] | composite z-score [20]
1 | CCCC[C@H]1OB(O)C[C@H]2C1=C(C)C[C@H]1C(=O)C=CC(=O)[C@H]12 | 0.306 | 0.615 | -0.244 | 0.483 | 0.828 | 0.642 | -0.353 | 1.16 | -0.0126 | -2.94 (inactive) | -0.0289 | -1.52 (inactive) | 0.244 (inactive) | 19.6 (active) | 14.8 (active) | 0.146 | -0.0292 | 0.935 | 0.527 | 1.71
2 | CCOC(=O)C1=CC[C@@H](c2ccccc2Cl)N(S(=O)(=O)c2ccc(C)cc2)[C@H]1c1cccc(OC)c1 | 0.413 | 1.05 | 0.1 | 0.737 | 0.176 | 0.0652 | 0.0495 | -0.0177 | 0.54 | 0.658 (inactive) | 0.142 | -1.84 (inactive) | 1.15 (inactive) | 0.425 (inactive) | 0.173 (inactive) | 0.333 | -0.0695 | 0.368 | 0.0635 | -0.476
3 | CC(C)(C)OC(=O)CC[C@]1(C(=O)N2CCOCC2)N=C(c2ccc(OCCCO)cc2)O[C@H]1c1ccccc1CN=[N+]=[N-] | 0.442 | 1.29 | 0.527 | 0.979 | 1.42 | 1.39 | -0.423 | 0.23 | 1.19 | -1.15 (inactive) | 1.07 | -0.569 (inactive) | -0.405 (inactive) | -0.263 (inactive) | -1.4 (inactive) | 1.08 | 0.279 | 1.12 | 1.58 | 0.242
4 | COc1ccc(C(O)C2C=CC3C(=O)N(C)C(=O)C3N2Nc2ccc([N+](=O)[O-])cc2[N+](=O)[O-])cc1OCc1ccccc1 (stereo not given) | 1.05 | 1.19 | 0.368 | 0.545 | 0.699 | -0.0627 | 0.552 | 0.0695 | 1.15 | 0.0945 (inactive) | 0.477 | 0.351 (inactive) | 0.967 (inactive) | 0.243 (inactive) | 0.706 (inactive) | 0.171 | 0.566 | 0.255 | 0.387 | -0.105
5 | COCC1=C([C@H](O)CCc2ccccc2)[C@H](CO)n2c(=O)n(-c3ccccc3)c(=O)n2C1 | -0.507 | -0.364 | -0.044 | -0.325 | 0.0942 | 1.08 | -0.152 | -0.0597 | 0.361 | -1.59 (inactive) | -0.419 | -1.24 (inactive) | -0.84 (inactive) | 0.129 (inactive) | -0.2 (inactive) | -0.101 | -0.154 | -0.115 | -0.414 | 0.199
